pCIP destab = p/CIP protein destabilization. decrease of EGFP signal, % at 10 µM. 0.01% of 290,000 active. F442A p/CIP-EGFP cells, EGFP fluorescence, 16 h. Q05BA5;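 active = EGFP signal decrease of at least 30% at 10 µM or well 3 SD below plate mean, unless failing retest; inactive = the rest, including hits failing retest or dose response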
Target sequence (Q05BA5 1-1403): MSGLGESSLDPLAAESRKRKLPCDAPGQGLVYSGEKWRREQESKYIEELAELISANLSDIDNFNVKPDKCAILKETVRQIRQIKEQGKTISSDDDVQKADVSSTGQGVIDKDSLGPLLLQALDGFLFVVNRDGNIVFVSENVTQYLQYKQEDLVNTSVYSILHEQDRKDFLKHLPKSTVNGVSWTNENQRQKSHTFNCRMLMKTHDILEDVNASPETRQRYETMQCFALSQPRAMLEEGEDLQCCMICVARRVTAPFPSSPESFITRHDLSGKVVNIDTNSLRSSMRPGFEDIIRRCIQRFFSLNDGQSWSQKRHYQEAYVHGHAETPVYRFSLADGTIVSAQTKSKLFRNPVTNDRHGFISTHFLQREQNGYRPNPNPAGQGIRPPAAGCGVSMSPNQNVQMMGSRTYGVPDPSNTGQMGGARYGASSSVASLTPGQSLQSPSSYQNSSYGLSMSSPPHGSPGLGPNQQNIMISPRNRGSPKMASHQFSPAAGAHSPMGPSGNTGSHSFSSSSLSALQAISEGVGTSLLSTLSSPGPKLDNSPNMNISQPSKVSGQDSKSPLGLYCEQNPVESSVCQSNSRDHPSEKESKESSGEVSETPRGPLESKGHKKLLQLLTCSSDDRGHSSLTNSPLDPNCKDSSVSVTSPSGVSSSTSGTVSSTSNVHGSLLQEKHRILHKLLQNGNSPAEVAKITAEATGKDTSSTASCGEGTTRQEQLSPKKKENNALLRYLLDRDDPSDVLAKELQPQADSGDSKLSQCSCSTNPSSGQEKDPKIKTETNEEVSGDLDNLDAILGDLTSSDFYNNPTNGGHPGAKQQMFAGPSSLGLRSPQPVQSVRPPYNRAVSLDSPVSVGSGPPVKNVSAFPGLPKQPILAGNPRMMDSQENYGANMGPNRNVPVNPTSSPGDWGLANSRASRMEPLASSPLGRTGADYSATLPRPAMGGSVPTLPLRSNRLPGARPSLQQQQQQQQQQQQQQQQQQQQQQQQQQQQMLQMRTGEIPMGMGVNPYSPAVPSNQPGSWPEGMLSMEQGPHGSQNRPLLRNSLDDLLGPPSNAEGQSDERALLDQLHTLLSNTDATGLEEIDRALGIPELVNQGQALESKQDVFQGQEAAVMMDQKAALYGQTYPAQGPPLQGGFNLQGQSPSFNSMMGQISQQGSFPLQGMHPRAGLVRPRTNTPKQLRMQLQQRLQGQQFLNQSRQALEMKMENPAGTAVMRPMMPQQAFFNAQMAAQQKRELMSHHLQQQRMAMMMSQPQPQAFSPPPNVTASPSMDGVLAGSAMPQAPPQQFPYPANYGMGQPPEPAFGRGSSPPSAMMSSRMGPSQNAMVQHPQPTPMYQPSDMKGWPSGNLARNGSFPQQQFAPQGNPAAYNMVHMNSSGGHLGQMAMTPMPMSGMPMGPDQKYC
DTT redox prof = compounds producing H2O2 with reducing agent – biochemical, NIH compound library profiling, artefact control for MLSCN library redox annotation, primary screen | DTT-dependent redox cycling H2O2, phenol red/HRP absorbance; 100% = 100 µM peroxide control, 0% = buffer | activation, % at 10 µM | 0.03% of 200,000 active;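 active = activation of at least 50% relative to the plate's high and low controls in the primary single-dose screen; inactive = activation below 50%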;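 also: compound incubated with DTT at 0.8 mM final as the reducing agent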
Efa HMGR inh = blocks class II HMG-CoA reductase of Enterococcus faecalis; purified E. faecalis HMGR, NADPH absorbance 340 nm kinetic; inhibition, % at 10 µM; 0.41% of 190,000 active; AID 1066;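 active = inhibition above a set limit, the median over all tested compounds plus 3 SD, cut at about 9.5% in these data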;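 also: enzyme runs in reverse so mevalonate oxidation gives rising NADPH absorbance; 0% = complete reaction with DMSO and 100% = background rate lacking mevalonate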
p97 inhibitor = blocks human p97 ATPase activity; recombinant p97 ATPase, Kinase-Glo ATP luminescence, 3 h; inhibition, % at 8 µM; 0.42% of 220,000 active; P55072; in the data active = inhibition above about 15%;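 also: 0% = DMSO vehicle and 100% = wells lacking enzyme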
Tb hexokinase = T. brucei hexokinase 1 inhibition | recombinant TbHK1, G6PDH-coupled NADH A340 | inhibition, % at 10 µM | 0.11% of 220,000 active;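 active = inhibition of 50% or more in the single-dose primary screen; inactive = inhibition below 50%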
Furin inhibitor = human furin inhibition | purified furin, fluorogenic substrate cleavage | 0.061% of 220,000 active | inhibition, % at 20 µM or 30 µM | P09958 | AID 463115; in the data active = inhibition above about 25%
Redox H2O2 DR = redox cycling H2O2 generation, confirmed. 40% of 60 active. EC50, µM. shares compounds with DTT redox prof. AID 1234. DTT-dependent redox cycling H2O2, phenol red-HRP absorbance;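 active = EC50 under a set limit for hydrogen peroxide production with the reducing agent DTT present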
G6PDH counter = Leuconostoc glucose-6-phosphate dehydrogenase inhibition, counter-screen | shares compounds with Tb hexokinase | purified G6PDH, NADH absorbance, 1 h | inhibition, % at 10 µM | 7% of 210 active;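 active = at least 50% inhibition in the glucose-6-phosphate dehydrogenase coupled counterscreen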
TbHK1 confirm = confirmation of Trypanosoma brucei hexokinase 1 inhibitors. shares compounds with Tb hexokinase. recombinant TbHK1, G6PDH-coupled NADH A340 absorbance. inhibition, % at 10 µM. 10% of 210 active;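 active = inhibition of at least 50% in both of the two screening runs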;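 also: 0% and 100% set by the maximum and minimum signal control wells on each plate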
p97 inh conf = human p97 ATPase inhibition, confirmation | AID 1517 | 44% of 760 active | inhibition, % at 8 µM | recombinant p97 ATPase, Kinase-Glo ATP luminescence | shares compounds with p97 inhibitor;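 active = percent inhibition of p97 ATPase above a set limit, the primary screen's mean plus 3 SD, cut at about 15% in these data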;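 also: 0% = DMSO wells and 100% = wells lacking p97 protein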
Numbers without * were called inactive; x = not tested or not shown. In the library only some 0.74% were active in any assay of this set; here they are far more common.

SMILES	pCIP destab	DTT redox prof	Efa HMGR inh	p97 inhibitor	Tb hexokinase	Furin inhibitor	others
COc1ccccc1CC(=O)N1CCN(CCc2ccccc2)CC1	-2.7	x	x	x	x	x
O=[N+]([O-])/C(Cl)=C1\NCCN1Cc1ccc(Cl)nc1	-22.4	-0.6	13.8*	3.8	-10.4	-14.2
COc1ccc(-n2c(O)c(C=NCc3ccc4c(c3)OCO4)c(=O)[nH]c2=O)cc1	-2.2	x	x	3.7	-13.2	-13.4
Cc1c(N=Nc2c(O)[nH]c(=S)[nH]c2=O)c(=O)n(-c2ccccc2)n1C	-1.5	0.2	-11.4	7.8	-19.5	15.6
Cc1ccc(-n2c(O)c(/C=N/c3ncc(Br)cc3Br)c(=O)[nH]c2=O)cc1	-82.3	-1.6	10.0*	-0.3	-13.0	-11.6
O=[N+]([O-])[N-][n+]1cnn(Cc2ccccc2)c1	8.7	-1.0	-2.5	-2.4	6.1	-22.5
N=C1c2ccccc2CN1NC(=O)c1ccc(Br)cc1	-12.7	-0.3	-2.9	6.2	-0.1	-23.9
Cc1ccccc1-n1c(O)c(C=Nc2ccc3c(c2)OCO3)c(=O)[nH]c1=O	-16.7	0.4	-4.6	-5.6	-5.3	27.4*
CN(C)C(Cc1ccccc1)C(=O)c1cccs1 (stereo not given)	-8.9	0.3	-12.6	2.2	-7.6	-16.8
O=Cc1c(C(=O)O)n(Cc2ccc(F)cc2Cl)c2ccccc12	-6.5	x	x	x	x	x
Cc1cccnc1NC1=NCC(C)S1 (stereo not given)	9.3	70.6*	3.1	3.8	2.3	-13.1	Redox H2O2 DR=>50
NP(=O)(Oc1ccccc1Cl)Oc1ccccc1Cl	3.9	-2.2	0.1	0.3	2.9	-12.7
COc1ccc(CN2C(=O)NC(=O)/C(=C\c3cc(OC)c(OC)c(OC)c3)C2=O)cc1	-1.8	-1.7	-3.7	3.7	-4.2	-21.4
Cc1c2cnn(CC(=O)N3CCC4(CC3)OCCO4)c(=O)c2c(C)n1Cc1ccccc1F	1.3	-2.2	12.4*	7.0	0.2	-29.5
CCn1nc(/C=C/c2ccccc2)nc2c(=O)n(C)c(=O)nc1-2	11.2	152.1*	6.9	34.2*	17.8	-18.7	Redox H2O2 DR=>50;p97 inh conf=37.0*
COc1cc(C(c2c(C)[nH]n(-c3ccccc3)c2=O)c2c(C)[nH]n(-c3ccccc3)c2=O)cc(OC)c1OC	3.4	-6.7	1.1	20.3*	-10.8	-15.1	p97 inh conf=7.3
O=C(NC(=S)N1C[C@H]2C[C@H](C1)c1cccc(=O)n1C2)c1ccc(Cl)cc1Cl	4.7	x	x	x	x	x
O=[N+]([O-])/C=C1/NCCN1Cc1ccc(Cl)nc1	2.9	0.6	-2.4	1.9	-28.0	-17.4
Cc1cccc(-n2c(O)c(C=Nc3ccc(Br)cn3)c(=O)[nH]c2=O)c1	-213.9	0.2	-1.3	1.3	-18.5	-15.6
O=P(O)(O)COc1ccccc1O	-13.5	0.1	-7.2	2.8	73.4*	3.2	G6PDH counter=-8.1;TbHK1 confirm=-0.9
O=C1NC(=O)N(Cc2ccco2)C(=O)/C1=C/c1ccc(-c2cccc([N+](=O)[O-])c2)o1	-3.8	-0.1	-4.9	15.5*	23.4	9.4
COc1ccc(CCNC2CCCCC2)cc1OC	-2.9	-0.1	-2.3	3.7	0.6	-19.8
OC(c1ccccc1)(c1ccc(Cl)cc1)C1CN2CCC1CC2 (stereo not given)	6.7	x	x	16.2*	4.3	-12.7	p97 inh conf=9.6
O=C(c1ccc(Cl)cc1)C1CCCN(C2CCSCC2)C1 (stereo not given)	-3.4	0.0	-3.1	7.9	-0.7	-32.0
CCCCn1c(NS(=O)(=O)c2ccc(C)cc2)c(C(=O)OCC)c2nc3ccccc3nc21	-1.7	0.0	2.6	0.2	-4.6	4.5
SMILES	pCIP destab	DTT redox prof	Efa HMGR inh	p97 inhibitor	Tb hexokinase	Furin inhibitor	others
Cc1cccc(NC(=O)[C@@H](NC(=O)N2C[C@H]3C[C@@H](C2)c2cccc(=O)n2C3)C(C)C)c1	0.8	x	x	x	x	x
O=c1[nH]c(=O)n(CCC2=CCCCC2)c(O)c1C=NCc1cccnc1	-3.8	0.3	2.0	-6.5	56.1*	-0.9	G6PDH counter=-8.9;TbHK1 confirm=-6.0
Cc1c(C=O)c2ccccc2n1Cc1ccc([N+](=O)[O-])cc1	-3.9	0.2	1.8	-4.0	-11.1	-13.6
COC(=O)c1nc(-c2ccc3c(n2)C(=O)C(N)=C(OC)C3=O)c(N)c(-c2ccc(OC)c(OC)c2O)c1C	-1.9	x	x	16.9*	-7.8	-6.7	p97 inh conf=33.6*
O=C1NC(=S)N(Cc2ccco2)C(=O)/C1=C\c1cccs1	-2.2	-0.5	6.6	40.8*	80.6*	-16.9
Cc1ccc(OCCOc2cccc(C=C3C(=O)NC(=O)NC3=O)c2)cc1	1.8	x	x	x	x	x
CCCCn1c(NC(=O)c2ccco2)c(C(=O)OCC)c2nc3ccccc3nc21	-22.1	80.9*	4.9	33.3*	-13.6	-5.2	Redox H2O2 DR=>50;p97 inh conf=34.8*
CN(C)[C@@H]1C(=O)C(C(N)=O)=C(O)[C@@]2(O)C(=O)C3=C(O)c4c(O)ccc(Cl)c4[C@@](C)(O)[C@H]3C[C@@H]12	2.0	x	x	x	x	x
O=C(c1cc(F)ccc1F)C1CCCN(CCCc2ccccc2)C1 (stereo not given)	-7.9	0.7	9.6*	-3.7	-0.3	-19.9
O=C(Cc1ccc([N+](=O)[O-])cc1)N1CCN(Cc2ccc3c(c2)OCO3)CC1	-2.1	x	x	-5.6	3.6	-15.1
CCN1CCN(C(=O)Cc2ccccc2OC)CC1	-17.3	-0.4	14.2*	4.0	-0.9	-31.2
CC(C)CCOC(=O)c1c(N)n(CC2CCCO2)c2nc3ccccc3nc12 (stereo not given)	2.4	-0.3	-4.0	2.5	-9.4	-44.7
CN(C)[C@@H]1C(=O)C(C(N)=O)=C(O)[C@@]2(O)C(=O)C3=C(O)c4c(O)cccc4[C@@](C)(O)[C@H]3[C@H](O)[C@@H]12	-6.7	2.6	4.8	18.6*	-1.6	-4.2	p97 inh conf=39.7*
COc1ccc(C(=O)C2CCCN(Cc3cnc(C)s3)C2)c(OC)c1 (stereo not given)	-31.1	-0.7	15.9*	7.2	-2.5	-20.3
CC(C)OC(=O)c1c(N)n(CC2CCCO2)c2nc3ccccc3nc12 (stereo not given)	-1.1	-0.5	-6.2	26.5*	-15.4	-16.7	p97 inh conf=0.2
O=C1NC(=S)NC(=O)C1=Cc1ccc2c(c1)CCN2CCCCl	-8.1	x	x	17.9*	-22.3	-13.1
O=C(c1cc(F)ccc1F)C1CCCN(Cc2cccc(Cl)c2)C1 (stereo not given)	-0.2	-1.3	-2.8	1.1	1.8	-11.4
COc1ccc(CN2C(=O)NC(=O)/C(=C\c3ccco3)C2=O)cc1	-12.3	6.1	11.6*	11.8	3.9	-25.4
CCOc1ccc(-n2c(O)c(N=Nc3c(C)n(C)n(-c4ccccc4)c3=O)c(=O)[nH]c2=O)cc1	-2.7	x	x	-3.0	-104.2	25.0*
CCc1c(-c2ccccc2)nc2ccccc2c1C(=O)N1CCC2(CC1)OCCO2	1.8	x	x	x	x	x
CC(Cc1ccccc1)NC(=O)Cc1ccc(N(C)C)cc1 (stereo not given)	-5.5	0.0	10.7*	-3.1	0.5	-13.2

Assay outcomes: PubChem, several laboratories
